From the supplement of paper PMC6555819

What was measured:
Assay in all cases: PBM binding z-score (relative to random genomic background probes); higher = stronger binding; sequences stand for … in GC…GCGATTGACAGCGTAGAATGAAGG
[1] = system: FXR:RXRa (NR concentration 270 nM, RXRa partner concentration 90 nM)
In short: (§1)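 Custom Agilent 4×180K protein-binding microarrays carried double-stranded probes, each with a 34-nt variable region. These regions held direct-repeat seeds, single-nucleotide variants, half-site ablations and random human genomic background sequences. Ligand-free nuclear receptor dimers were incubated on the arrays for 1 h, antibodies against each partner (one per run) detected binding, and scanned fluorescence was regression-normalized. Binding z-scores take the random background probes as reference.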

[2] = system: LXRa:RXRa (NR concentration 270 nM, RXRa partner concentration 90 nM)
In short: as §1

[3] = system: LXRa homodimer (NR concentration 270 nM)
In short: as §1

[4] = system: LXRb:RXRa (NR concentration 270 nM, RXRa partner concentration 90 nM)
In short: as §1

[5] = system: LXRb homodimer (NR concentration 270 nM)
In short: as §1

[6] = system: PPARa:RXRa (NR concentration 270 nM, RXRa partner concentration 90 nM)
In short: as §1

[7] = system: PPARg:RXRa (NR concentration 180 nM, RXRa partner concentration 90 nM)
In short: as §1

[8] = system: PPARg:RXRa 270nM:90nM, anti-RXR (NR concentration 270 nM, RXRa partner concentration 90 nM)
In short: as §1

[9] = system: PPARg:RXRa 30nM:10nM, anti-RXR (NR concentration 30 nM, RXRa partner concentration 10 nM)
In short: as §1

[10] = system: PPARg:RXRa 90nM:30nM, anti-RXR (NR concentration 90 nM, RXRa partner concentration 30 nM)
In short: as §1

[11] = system: PPARg:RXRa DBDmut IVT, anti-RXR (DBD mutation: RXRa K156A/R161A, NR concentration 270 nM, RXRa partner concentration 90 nM)
In short: as §1

[12] = system: PPARg:RXRa IVT, anti-PPARg (NR concentration 270 nM, RXRa partner concentration 90 nM)
In short: as §1

[13] = system: PPARg DBDmut:RXRa IVT, anti-PPARg (DBD mutation: PPARg1 K132A/R137A, NR concentration 270 nM, RXRa partner concentration 90 nM)
In short: as §1

[14] = system: PPARg DBDmut IVT, anti-PPARg (DBD mutation: PPARg1 K132A/R137A, NR concentration 270 nM)
In short: as §1

[15] = system: PPARg homodimer (NR concentration 180 nM)
In short: as §1

[16] = system: PXR:RXRa (NR concentration 270 nM, RXRa partner concentration 90 nM)
In short: as §1

[17] = system: PXR homodimer (NR concentration 270 nM)
In short: as §1

[18] = system: RARa:RXR (NR concentration 270 nM, RXRa partner concentration 90 nM)
In short: as §1

[19] = system: RARa homodimer (NR concentration 270 nM)
In short: as §1

[20] = system: RARb:RXRa (NR concentration 270 nM, RXRa partner concentration 90 nM)
In short: as §1

Sequence	PBM binding z-score [1]	PBM binding z-score [2]	PBM binding z-score [3]	PBM binding z-score [4]	PBM binding z-score [5]	PBM binding z-score [6]	PBM binding z-score [7]	PBM binding z-score [8]	PBM binding z-score [9]	PBM binding z-score [10]	PBM binding z-score [11]	PBM binding z-score [12]	PBM binding z-score [13]	PBM binding z-score [14]	PBM binding z-score [15]	PBM binding z-score [16]	PBM binding z-score [17]	PBM binding z-score [18]	PBM binding z-score [19]	PBM binding z-score [20]
TCATATCGGTAAAAGGTGAAAGTCGGTGTGGTAA	1.65	1.77	0.323	1.52	0.181	4.23	6.69	6.91	6.64	7.74	3	3.46	0.579	1.77	2.19	1.25	0.807	2.24	1.92	1.97
AGAATGAGGTTACCAAAGATCAGAGAAACGCTTG	2.03	6.18	0.173	3.6	-0.0648	3.32	2.75	2.19	0.774	1.78	3.76	3.32	1.01	0.709	0.304	1.28	0.161	2.02	0.489	2.09
CGAACTAAGTCAAGGACAGTGAATCTCCGCACGC	-0.155	-0.206	-0.211	-0.441	-0.793	-0.228	0.372	-0.132	-0.287	-0.694	0.868	0.214	-0.424	-0.249	-0.418	-0.229	-0.329	0.0296	-0.646	0.556
CAAACTAGGTCACCGGAAGTTCAAAGTCCGCATG	5.16	5.88	4.93	4.26	1.06	5.9	9.18	7.54	5.95	7.54	8.47	9.21	5.32	4.81	7.04	6.19	6.26	5.86	1.72	4.85
CCGACTGGGGCAGAAGGTTACCATAAGCCAGCCC	-0.0856	1.46	-0.41	0.494	-1.21	1.43	1.92	3.09	0.815	2.15	1.61	1.92	-0.993	-1.69	0.826	0.166	0.188	0.736	-0.0153	1.25
GCGACTGGGGCATCAGCAGGTTAGCATAACTTAA	-0.723	-0.775	-0.738	0.063	-1.51	0.705	0.575	0.572	-0.512	0.0276	3.62	2.57	-1.06	-1.09	-0.262	-0.392	-0.845	-0.492	-0.942	0.511
TTACCAAGGTGAGCTGAGATCGTTGATCCAACTC	-0.243	-0.689	-0.907	-0.704	-1.18	0.12	-0.0237	0.4	-0.0278	0.278	1.12	1.5	-0.91	-0.653	-1.58	0.00925	-1.19	-0.376	-1.19	0.893
AGTGAAAGTTCATCTAGGTAACGTAAGATATGCT	5.95	5.92	5.06	3.56	1.86	4.52	5.39	5.5	2.65	4.84	0.529	3.41	1.8	1.64	2.58	4.68	6.78	3.24	1.4	4.63
TCGAGTAGGTTATCAATGGGGCATTCAGCTTTCT	0.264	1.14	-0.501	1.05	-0.428	0.979	-0.105	0.76	1.03	0.852	3.08	1.84	-0.103	-0.254	-0.00524	0.223	-0.333	0.202	-0.0483	0.739
ACTAGTTGATCAGCTGAGGTCACACACAATTCGG	3.31	2.93	1.91	3.51	0.605	3.89	1.6	2.33	0.574	1.42	0.672	2.14	0.806	1.68	2.57	4.97	2.19	4.95	0.417	3.22
CCTATTAGTTTACCATAAGGGCAACCGAAGCTCG	0.454	0.693	0.603	0.679	0.527	0.641	0.273	0.684	0.33	0.455	0.246	0.459	0.256	1.25	1.47	0.681	1.08	0.819	1.51	1.6
CGTCCAAGGTCAAAGGTCAGAGAAGAGATGACGG	8.35	7.24	3.55	6.68	1.89	7.26	10.7	9.26	8.39	9.75	4.12	6.13	1.12	0.47	3.77	7.04	1.67	8.89	1.92	5.97
CCTAGTTGGTCAAGGTCACCCACGCTATAGGTAC	4.05	3.51	2.14	3.51	0.583	4.14	2.93	3.43	1.1	2.35	1.97	3.64	0.717	1.37	4.86	4.16	2.4	4.82	3.27	4.16
TCGAGTAGGTTAGTCTGGGCATTCAGCCAACATA	-0.238	-0.131	-0.19	-0.216	-1.35	0.169	-0.258	0.528	0.844	0.781	1.92	1.79	-0.593	-0.623	-0.00252	-0.302	-0.724	-0.271	-0.668	-0.185
CCTACTGGGCCAACAGGTCATTGATATCAACGTT	1.42	1.52	1.37	1.98	-0.204	3.21	4.01	4.41	2.65	4.24	4.64	4.84	0.0699	0.305	1.23	1.92	0.325	2.13	-0.373	2.12
GCTAGCAGGCCATTTGGGTCACTGAATGACGGGC	-0.0182	-0.185	-0.885	-0.0353	-0.763	1.33	0.576	0.447	-0.489	-0.116	1.8	2.35	-0.118	-0.738	-0.224	0.537	-0.19	0.876	-0.661	1.49
GTACCATGGTGAATAGGTCGTTGATGAGTAGGCG	-0.238	0.114	-0.331	-0.0798	-0.524	0.641	0.623	0.293	-0.175	0.119	0.107	0.275	-0.162	0.3	0.352	0.151	-0.347	0.29	-0.148	0.41
ACTTACGGATCAACGAGGTTATAGCACGCGTATA	0.716	0.914	0.686	1.25	0.594	1.47	0.98	0.564	0.453	0.486	0.402	0.468	0.823	0.952	0.607	1.41	0.695	1.5	1.25	0.645
ACTATTAGTTGACTTGGGGCAACCGATACGACGC	0.435	0.287	0.238	0.754	1.05	-0.000395	0.902	0.242	0.327	0.389	0.684	0.607	1.18	1.45	0.367	0.156	0.385	0.245	0.466	0.789
CCAGACAGGTGAAAGGTACCTCAGTCTGGTACGC	-0.0455	0.27	-0.338	0.286	-0.978	2.28	3.4	4.94	2.26	4.17	1.66	1.96	-0.554	-0.542	0.247	0.109	-0.251	0.49	-0.2	0.786
CGTCCAAGGTCCGCAGGTCAGTGAAAGCGACGTG	-0.0411	-0.153	-0.475	-0.0275	-1.05	0.735	-0.507	0.0239	-0.651	-0.568	0.12	-0.306	-1.07	-1.27	-0.166	0.139	-0.304	0.547	-0.545	1.89
GATACAGGGTCAGCTAGAGGCCAGTGTATGGAAA	4.14	2.46	-0.408	2.42	-0.768	4.11	3.25	3	1.16	1.86	0.823	2.25	0.256	-0.378	3.5	3.29	0.17	4.54	-0.191	4.15
TCATAGAGGTAAACAGGTGAAAGTCCGTAAGTTA	0.648	0.794	-0.178	0.62	-0.997	2.14	1.65	2.55	2.8	2.68	2.54	2.16	0.176	0.0732	0.143	0.625	-0.208	1.11	0.579	0.861
TCTGCTAGGTCAACGATGGTAAGCTAATCTGCTA	3.07	2.01	-0.518	1.4	-0.543	2.85	2.51	3.09	1.65	2.31	4.18	4.18	0.49	-0.213	0.663	0.925	-1.17	1.92	-1	4.03
ATATGTAGGTTACATCCGGGTCATTCAGGCTATG	2.66	4.27	1.82	3.02	0.76	4.32	5.92	5.17	2.54	4.54	7.56	7.11	2.58	1.6	2.15	3.62	2.13	3.64	0.928	2.23
TCGCGGAGGACACGAAGGTCAGAGCTTTCCAGAG	0.923	0.953	0.0426	0.704	-1.29	1.84	0.306	1.15	0.607	0.901	0.6	0.577	-0.818	-2.01	1.37	1.83	0.425	1.74	0.1	3.26
GCTGTTAGGTCAGGTTGGTCAGCTAACGGGTACG	1.95	1.14	-0.132	1.04	0.0917	1.79	0.166	1	-0.41	0.138	2.26	1.9	-0.586	0.313	1.07	0.645	-0.159	1.28	0.0798	3.49
GCTGCTAGGTCAACTGATGGTCAGCTGAAGCTCG	4.05	3.09	0.169	1.83	-0.22	3.62	2.6	2.86	0.554	2.21	4.69	3.93	-0.679	-0.202	1.06	1.45	-0.515	2.72	-0.515	4.31
